Measured values taken from PubChem BioAssay (NCI).
Compounds without any hit were thinned out: in the full panel of roughly 83,000, 20% have a hit.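 Compound tested at a single concentration for 48 hours in 96-well plates; a percent growth value below 10 was scored as active.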 Calls of active or inactive are those of the source.

How the values were obtained:
Assay in all cases: NCI-60 one-dose screen, 48 h (100 = growth as untreated, 0 = no growth, -100 = all killed)
Details in all cases: 10 µM unless noted
NCI-H23 lung = tested on: NCI-H23 lung
NCI-H226 lung = tested on: NCI-H226 lung
NCI-H322M lung = tested on: NCI-H322M lung
HOP-62 NSCLC = tested on: HOP-62 NSCLC
NCI-H460 lung = tested on: NCI-H460 lung
HOP-92 NSCLC = tested on: HOP-92 NSCLC
NCI-H522 lung = tested on: NCI-H522 lung
A549/ATCC NSCLC = tested on: A549/ATCC NSCLC
786-0 renal = tested on: 786-0 renal
COLO 205 colon = tested on: COLO 205 colon

Measured: growth

COc1cccc(-c2[nH]c(=S)ncc2C(=O)c2ccccc2)c1
inactive: NCI-H23 lung 97% | NCI-H226 lung 102% | NCI-H322M lung 99.9% | HOP-62 NSCLC 78.8% | NCI-H460 lung 91.9% | HOP-92 NSCLC 102% | NCI-H522 lung 70.9% | A549/ATCC NSCLC 88.4% | 786-0 renal 100% | COLO 205 colon 84.7%

Ic1ccc2[nH]cc(SSc3c[nH]c4ccc(I)cc34)c2c1
inactive: NCI-H23 lung 17.9% | NCI-H226 lung 24.9% | NCI-H322M lung 57.8% | HOP-62 NSCLC 30.4% | A549/ATCC NSCLC 21.8% | 786-0 renal 41.6%
active: NCI-H460 lung -11.5% | HOP-92 NSCLC -6.72% | NCI-H522 lung -48% | COLO 205 colon -37.1%

O=C(NCCO)c1cccnc1
inactive: NCI-H23 lung 102% | NCI-H226 lung 92.7% | NCI-H322M lung 95.9% | HOP-62 NSCLC 91.9% | NCI-H460 lung 98.9% | HOP-92 NSCLC 82.7% | NCI-H522 lung 73% | A549/ATCC NSCLC 88.5% | 786-0 renal 97% | COLO 205 colon 105%

O=C1COCCN1c1ccc(NCc2cn(Cc3cccc4ccccc34)c3ccccc23)cc1
active: NCI-H226 lung 5.06%
inactive: NCI-H23 lung 84% | NCI-H322M lung 91.5% | HOP-62 NSCLC 84.3% | NCI-H460 lung 64.4% | HOP-92 NSCLC 72.6% | NCI-H522 lung 86.3% | A549/ATCC NSCLC 87.7% | 786-0 renal 98.8% | COLO 205 colon 93.6%

CCOC(=O)C(c1ccccc1)N1C(=O)c2ccccc2C1=O (stereo not given)
inactive: NCI-H23 lung 87.2% | NCI-H226 lung 106% | NCI-H322M lung 96.2% | HOP-62 NSCLC 95.8% | NCI-H460 lung 100% | HOP-92 NSCLC 82% | NCI-H522 lung 96.8% | A549/ATCC NSCLC 97.6% | 786-0 renal 102% | COLO 205 colon 98.5%

COc1ccc(/C=C/C(=C/c2c(O)[nH]c3cc(Br)ccc23)N=O)cc1
inactive: NCI-H23 lung 111% | NCI-H226 lung 103% | NCI-H322M lung 113% | HOP-62 NSCLC 111% | NCI-H460 lung 108% | HOP-92 NSCLC 116% | NCI-H522 lung 105% | A549/ATCC NSCLC 104% | 786-0 renal 112% | COLO 205 colon 126%

CC1Cc2c(Cl)ncnc2N(C)c2ccc(Cl)cc21 (stereo not given)
active: NCI-H226 lung -5.56% | HOP-92 NSCLC 8.05% | NCI-H522 lung -68.3% | 786-0 renal 8.16% | COLO 205 colon -77.6%
inactive: NCI-H23 lung 13.5% | NCI-H322M lung 36.8% | HOP-62 NSCLC 13.6% | NCI-H460 lung 19.2% | A549/ATCC NSCLC 17.9%

N#C/C(C(=O)c1ccccc1)=C1/C(=O)Nc2ccc(F)cc21
inactive: NCI-H23 lung 98.4% | NCI-H226 lung 95.4% | NCI-H322M lung 108% | HOP-62 NSCLC 84.8% | NCI-H460 lung 106% | HOP-92 NSCLC 115% | NCI-H522 lung 96.6% | A549/ATCC NSCLC 105% | 786-0 renal 101% | COLO 205 colon 119%

CC(C)c1ccc(C(=O)Nc2sc3c(c2C#N)CCC(=O)C3)cc1
active: NCI-H23 lung -5.74% | NCI-H460 lung 3.31% | HOP-92 NSCLC -52.2% | NCI-H522 lung -36.7% | 786-0 renal 8.77% | COLO 205 colon -36.5%
inactive: NCI-H226 lung 50.5% | NCI-H322M lung 71.9% | HOP-62 NSCLC 36.9% | A549/ATCC NSCLC 15%

O=[N+]([O-])c1cc([N+](=O)[O-])c(NN=C(c2ccc(O)cc2)c2ccc(O)cc2)cc1Cl
active: NCI-H23 lung -72.9% | NCI-H226 lung -28% | NCI-H322M lung 9.47% | HOP-62 NSCLC -91.2% | NCI-H460 lung -6.95% | HOP-92 NSCLC -69.6% | NCI-H522 lung -55.1% | A549/ATCC NSCLC -71.2% | 786-0 renal -89%
inactive: COLO 205 colon 25.6%

CCCCC1COc2cccc3c2N1C=C/C3=C\C(=O)n1ccc2ccccc21 (stereo not given)
inactive: NCI-H23 lung 76.5% | NCI-H226 lung 84% | NCI-H322M lung 96.4% | HOP-62 NSCLC 79.2% | NCI-H460 lung 88.2% | HOP-92 NSCLC 63.3% | NCI-H522 lung 56% | A549/ATCC NSCLC 78.7% | 786-0 renal 90.1% | COLO 205 colon 91%

C#C[C@]1(O)CC[C@H]2[C@@H]3CC=C4c5nc(Nc6ccccn6)sc5CC[C@]4(C)[C@H]3CC[C@@]21C
active: HOP-62 NSCLC -10.4% | NCI-H460 lung 4.83% | HOP-92 NSCLC -24.5% | NCI-H522 lung -6.06% | 786-0 renal -69.6%
inactive: NCI-H23 lung 34.7% | NCI-H226 lung 38.1% | NCI-H322M lung 35.8% | A549/ATCC NSCLC 14.5% | COLO 205 colon 35%

Cn1cc(-c2nnc(-c3cn(C)c4ncccc34)o2)c2ccccc21
inactive: NCI-H23 lung 51.3% | NCI-H226 lung 64.9% | NCI-H322M lung 75.8% | HOP-62 NSCLC 32.6% | NCI-H460 lung 23.7% | NCI-H522 lung 21.3% | A549/ATCC NSCLC 36% | 786-0 renal 59.7% | COLO 205 colon 25.7%
active: HOP-92 NSCLC 7.94%

Nc1cc(N)c(N=Nc2ccc(S(=O)(=O)O)cc2)cc1N=Nc1ccc(-c2ccc(N=Nc3ccc(O)c(C(=O)O)c3)cc2)cc1
inactive: NCI-H23 lung 95.7% | NCI-H226 lung 92.2% | NCI-H322M lung 101% | HOP-62 NSCLC 98.8% | NCI-H460 lung 105% | HOP-92 NSCLC 108% | NCI-H522 lung 98.2% | A549/ATCC NSCLC 101% | 786-0 renal 105% | COLO 205 colon 109%

CC(C)(C)c1cc(C(=O)Nc2ccc(C(=O)NCCN)cc2)cc(C(C)(C)C)c1
active: NCI-H460 lung 3.53% | COLO 205 colon -77.7%
inactive: NCI-H23 lung 85% | NCI-H226 lung 84.2% | NCI-H322M lung 58.3% | HOP-62 NSCLC 67% | HOP-92 NSCLC 26.1% | NCI-H522 lung 40.3% | A549/ATCC NSCLC 39.3% | 786-0 renal 32.2%

COc1ccc(NC(=O)Nc2ccc(-c3cccnc3)cc2N2CCC(CO)CC2)cc1
inactive: NCI-H23 lung 27.1% | NCI-H226 lung 86.8% | NCI-H322M lung 59.1% | HOP-62 NSCLC 54% | NCI-H460 lung 60.1% | HOP-92 NSCLC 78.1% | NCI-H522 lung 25.2% | A549/ATCC NSCLC 41% | 786-0 renal 30.8% | COLO 205 colon 70%

Cc1cccc(C[C@H](NC(=O)Nc2ccc(C)cc2F)C(=O)N[C@@H]2C(=O)N3C[C@H](O)C[C@H]3C(=O)N3CCN(C)C[C@H]3C(=O)N[C@@H](C)C(=O)N3C[C@H](C)C[C@H]3C(=O)O[C@H]2C)c1
inactive: NCI-H23 lung 38.1% | NCI-H226 lung 53.9% | NCI-H322M lung 73.3% | HOP-62 NSCLC 57.9% | NCI-H460 lung 42.5% | HOP-92 NSCLC 38.9% | NCI-H522 lung 38% | A549/ATCC NSCLC 43.5% | 786-0 renal 84.2% | COLO 205 colon 12.4%
